Granule exo inh: lytic granule exocytosis inhibition; TALL-104 LAMP-1 surface exposure, flow cytometry; cells stimulated with thapsigargin and PMA; inhibition, % at 10 µM; actives 0.66% (n = 360,000); AID 651702;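 active means inhibition above about 55%, limit read from the data; inconclusive means no clear call, values can overlap the other calls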
Myeloid diff MLP: myeloid differentiation induction; ER-HoxA9 myeloid progenitors, lysozyme-GFP differentiation, flow cytometry; AID 624256; actives 1% (n = 360,000); calls only at 10 µM;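 active means normalized GFP-positive differentiation at or above the plate's own cutoff, the solvent-only control mean plus 3 SD; inconclusive means no clear call, values can overlap the other calls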;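 further: cells exposed to compound for four days before flow analysis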
ABCB6 inh 2: human ABCB6 transporter inhibition. Q9NP58. AID 602162. K562-ABCB6 porphyrin accumulation, flow cytometry, 1 h; hits give low values. actives 0.19% (n = 360,000). fluorescence ratio to DMSO, % at 10 µM;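 active means fluorescence ratio to DMSO below 75%, the collection mean minus 3 SD; inconclusive means too few cells collected in the well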;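 further: signal is porphyrin accumulated inside mitochondria; 100% equals median channel fluorescence of DMSO control wells; lower ratio means ABCB6 inhibition with less porphyrin fluorescence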
Target sequence (Q9NP58 whole entry, looked up): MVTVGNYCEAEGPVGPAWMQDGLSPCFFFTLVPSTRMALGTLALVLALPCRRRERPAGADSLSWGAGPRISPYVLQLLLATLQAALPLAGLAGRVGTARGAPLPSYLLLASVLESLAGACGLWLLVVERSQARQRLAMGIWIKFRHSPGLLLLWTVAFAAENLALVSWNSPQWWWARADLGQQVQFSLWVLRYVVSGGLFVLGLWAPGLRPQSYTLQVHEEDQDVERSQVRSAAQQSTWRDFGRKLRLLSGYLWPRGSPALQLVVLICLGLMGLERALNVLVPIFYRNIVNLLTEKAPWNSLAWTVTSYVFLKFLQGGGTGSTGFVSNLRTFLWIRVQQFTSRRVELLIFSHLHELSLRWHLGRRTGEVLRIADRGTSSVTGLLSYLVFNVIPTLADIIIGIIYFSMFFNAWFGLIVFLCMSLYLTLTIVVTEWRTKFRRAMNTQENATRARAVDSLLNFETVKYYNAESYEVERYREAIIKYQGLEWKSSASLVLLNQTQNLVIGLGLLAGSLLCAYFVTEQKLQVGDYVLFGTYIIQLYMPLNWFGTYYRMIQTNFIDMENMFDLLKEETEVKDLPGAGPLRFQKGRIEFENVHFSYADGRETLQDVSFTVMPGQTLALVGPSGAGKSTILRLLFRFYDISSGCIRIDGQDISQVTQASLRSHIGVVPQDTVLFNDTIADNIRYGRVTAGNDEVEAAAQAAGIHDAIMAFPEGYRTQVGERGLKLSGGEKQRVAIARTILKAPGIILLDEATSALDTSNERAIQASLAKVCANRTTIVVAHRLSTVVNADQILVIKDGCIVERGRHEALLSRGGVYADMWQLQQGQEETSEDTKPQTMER
* hit, by the source's call; i = inactive; ? = inconclusive; nt = no result shown; + = active, no number. Hits are enriched below; roughly 1.8% of the tested compounds scored in any of these assays.

SMILES	Granule exo inh	Myeloid diff MLP	ABCB6 inh 2
N#CC(C(N)=O)=C1CCCCC1	7	i	104
CCN1CCN(c2ccc(S(=O)(=O)N3CCCCC3)cc2NC(=O)/C=C/c2cccc(OC)c2OC)CC1	-9	+	96
Cc1ncc([N+](=O)[O-])n1S(=O)(=O)c1cc(Br)ccc1Br	-8	i	98
COc1ccc(CN2CCC(=O)N([C@H](CO)Cc3ccccc3)CC2)cc1OC	-7	i	99
CCN(CC)Cc1cc(Nc2c3ccccc3nc3c4ccccc4n(C)c23)cc(CN(CC)CC)c1O	100*	?	87
COc1cc(/C=C2\SC(=Nc3ccccc3)N(CCc3c[nH]c4ccccc34)C2=O)ccc1OC(C)C(=O)O (centres undefined)	0	i	73*
Cc1ccccc1CS(=O)(=O)Cc1ccc(C(=O)NCCc2ccccc2)o1	-6	i	93
CCOc1ccc(S(=O)(=O)N2CCC(C(=O)Nc3ccc(C)c(S(=O)(=O)N4CCOCC4)c3)CC2)cc1	3	+	99
CCCCOCCCNC(=O)C[C@@H]1C[C@@]2(C(=O)OC)CC(C)(C)CC=C2N(Cc2cccc3ccccc23)C1=O	7	i	nt
COc1cc(CNc2ccc(N3CCCC3)cc2)ccc1OCc1ccccc1F	-7	+	106
COc1ccccc1NC(=S)N(Cc1ccco1)Cc1cc2cc(C)ccc2[nH]c1=O	-6	i	105
Cc1ccc2[nH]c(-c3ccccc3)cc(=O)c2c1	-5	?	99
Cc1ccccc1Nc1nc(NCc2ccco2)c2ccccc2n1	82*	i	98
O=C(/C=C/c1ccc(-c2ccccc2[N+](=O)[O-])o1)c1ccc(Br)cc1	32	i	105
Cc1ccc(SC2=C(Sc3ccc(C)cc3)C(=O)c3ccccc3C2=O)cc1	93*	i	113
Cn1c(=O)c2c(-c3ccccc3)n(-c3cc(Cl)c([N+](=O)[O-])cc3O)cc2n(C)c1=O	3	i	96
C=C1CCN([C@@H](Cc2ccccc2)C(=O)NCCC(C)C)S(=O)(=O)c2ccccc21	38	i	89
Cn1nnnc1SCC(=O)NC1CCCC1	-7	i	96
COc1ccc(C(C(=O)NCc2ccccc2)N(Cc2ccco2)C(=O)c2snc(C(N)=O)c2N)cc1 (centres undefined)	40	i	98
COc1ccc(Oc2cn[nH]c2-c2ccc(O)cc2O)cc1	-4	i	101
COc1ccc(OCCN2CCC(C(=O)NC(C)c3cccc4ccccc34)CC2)cc1 (centres undefined)	0	i	102
Cc1ccc(S(=O)(=O)NCc2ccc(C(=O)N3CCN(c4ccc([N+](=O)[O-])cc4)CC3)cc2)cc1	40	i	96
CN(C)CCNC(=O)c1ccc(Cl)s1	2	+	100
C=CCNC(=S)Nc1ccccc1	4	i	95
CCC(=O)N/C(N)=N/c1nc(C)c2cc(C)c(C)cc2n1	-8	i	101
SMILES	Granule exo inh	Myeloid diff MLP	ABCB6 inh 2
CCN1/C(=C/C=C2/SC(=Nc3cccc4ncccc34)N(C)C2=O)Sc2ccccc21	-8	+	205
Cc1ccccc1OCC(=O)Nc1ccccc1CO	-1	i	83
O=C1CCC/C(=N/NC(=O)c2cc(NS(=O)(=O)c3cccs3)cc(NS(=O)(=O)c3cccs3)c2)C1	0	i	99
CC(/C=N/NC(=O)c1cc(-c2ccc(C)o2)[nH]n1)=C\c1ccccc1	7	i	99
Cc1cccc(C2=N/C(=C\c3cccnc3)C(=O)O2)c1	3	i	68*
COc1cc(C=C2C(=O)c3ccccc3C2=O)cc(OC)c1	-1	+	94
Cc1ccc(/C(=N\S(=O)(=O)c2ccc(Br)cc2)Nc2ccccc2C)cc1	43	i	94
O=C(Nc1cccc2nsnc12)c1cc2c(cc1Cl)Sc1nccn1S2(=O)=O	0	i	102
N#Cc1ccccc1NC(=O)COC(=O)CN1C(=O)C2CCCCC2C1=O (centres undefined)	-3	i	97
C[C@]12CCC(=O)CC1=CCC1C3CC=C(C#N)[C@@]3(C)CC[C@@]12O (some centres undefined)	7	+	184
CC1=C(C(=O)N(C)C)CC(CC(=O)NCCc2ccccn2)C(=O)N1Cc1ccc(F)cc1 (centres undefined)	-7	i	101
O=C1c2ccccc2C(=O)N1CCCCc1cn(C[C@H]2CC[C@@H]([C@@H]3CC[C@H](Cn4cc(CCCCN5C(=O)c6ccccc6C5=O)nn4)O3)O2)nn1	-1	i	96
O=C(Cn1cnc2ccc(Br)cc2c1=O)c1cccs1	3	i	91
Cc1onc(-c2c(Cl)cccc2Cl)c1C(=O)Nc1nc(C(C)(C)C)cs1	-1	i	101
Cc1nn(C(C)C(=O)NCc2ccccc2Cl)c(=O)c2c1sc1ccccc12 (centres undefined)	82*	i	99
Cc1ccc(S(=O)(=O)Nc2ccc3nc(C)sc3c2)cc1	-1	i	100
CCn1cc(C(=O)O)c(=O)c2cc(F)c(N/N=C/c3ccccc3[N+](=O)[O-])cc21	72*	i	96
Cn1ccsc1=NC(=O)c1cccc(C#N)c1	-5	i	101
CC[C@]1(C(=O)OC)[C@H]2C(=O)N(C)C(=O)[C@H]2[C@H]2CN=C(SCc3ccc(OC)cc3)N21	1	i	101
Cc1cc(C(=O)Nc2cccc3c2O[C@@H](CN(C)S(C)(=O)=O)[C@H](C)CN([C@@H](C)CO)C3=O)n(C)n1	0	i	95
C/C(=N\NC(=O)c1cc2ccccc2cc1O)c1ccc2c(c1)OCO2	-5	i	111
CC(=O)c1ccccc1NC(=O)c1cc(S(=O)(=O)N2CCOCC2)ccc1N1CCCC1	3	i	102
CCCn1c(SCC(=O)NC2CCCC2)nc2c1c(=O)n(C)c(=O)n2C	1	i	102
Cc1sc2ncnc(N3CCC(C(=O)NNC(=O)COc4ccc(Cl)cc4)CC3)c2c1C	4	i	96
COc1ccc(C)cc1NC(=O)COC(=O)Cc1c[nH]c2ccccc12	-1	i	103
SMILES	Granule exo inh	Myeloid diff MLP	ABCB6 inh 2
Cc1ccc(Oc2nc3ccccn3c(=O)c2/C=C(\C#N)C(=O)NC2CCS(=O)(=O)C2)c(C)c1 (centres undefined)	79*	i	101
O=C(N/N=C/c1ccc(F)cc1)c1cc[n+]([O-])cc1	-10	i	92
Cc1ccc(-c2ccc(/C=C3\SC(N4CCOCC4)=NC3=O)o2)cc1	60*	?	110
COc1ccc(C2=CC3=C(Br)C(=O)C(C)(OC(=O)c4cccs4)C(=O)C3=CO2)cc1 (centres undefined)	-7	i	96
O=C(NCC(c1ccco1)N1CCCC1)c1ccc(Cl)c(S(=O)(=O)N2CCc3ccccc32)c1 (centres undefined)	-6	+	87
COC(=O)c1ccc(NC(=O)c2ccc(NS(=O)(=O)c3cccc4cccnc34)cc2)cc1	-3	i	104
C=CCNC(=O)C1CCN(S(=O)(=O)CC)CC1	2	i	97
Cc1nc(N2CCc3ccccc3C2)[nH]c(=O)c1Cc1ccccc1	0	i	99
O=C(/C=C/c1ccc(-c2ccccc2)o1)c1ccccc1	78*	?	99
